Results with a measured potency or affinity are listed apart.
tested on: Cryptococcus neoformans; conditions: Concentration 32 ug.mL-1; ASSAY_TEST Inhibition of Fungal Growth; detection method Resazurin; Absorption (OD600-OD570); plate type 384well; NBS; CORNING #3640

Compared with `COc1cccc(NC(=O)Cn2nc3c(N4CCCC4)nccn3c2=O)c1`, `Cc1ccc(Oc2nccn3c(=O)n(CC(=O)Nc4cccc(Br)c4)nc23)cc1` is lower in Inhibition: -12.87% for the first, -18.68% for the second.

Going from `COc1cc(OC)c(NC(=O)Cn2nc3c(Oc4ccc(C)cc4)nccn3c2=O)cc1Cl` to `CCOc1ccc(NC(=O)Cn2nc3c(Oc4ccc(C)cc4)nccn3c2=O)cc1`, the Inhibition falls from -3.76% to -8.36%.

Compared with `Cc1ccc(C)c(NC(=O)Cn2nc3ccc(-c4ccc(C)c(C)c4)nn3c2=O)c1`, `COc1ccc(-c2cc3c4nn(CC(=O)Nc5c(C)cccc5C)c(=O)n4ccn3n2)cc1` is lower in Inhibition: -3.49% for the first, -19.98% for the second.

Going from `Cc1cccc(Oc2nccn3c(=O)n(CC(=O)N4CCN(c5ccc(F)cc5)CC4)nc23)c1C` to `CC(C)c1nnc2c(SCC(=O)N3CCN(c4ccccc4F)CC3)nc3ccccc3n12`, the Inhibition falls from -7.63% to -28.6%.

Going from `Cc1ccc(-c2cc3c4nn(CC(=O)Nc5ccc6c(c5)OCO6)c(=O)n4ccn3n2)cc1` to `COc1ccc(NC(=O)Cn2nc3ccc(Sc4ccccc4)nn3c2=O)cc1`, the Inhibition rises from -32.25% to -9.77%.

Compared with `COc1cccc(CNC(=O)CSc2nnc3c(=O)n(-c4ccccc4)ccn23)c1OC`, `CCOc1ccc(C(=O)CSc2nnc3c(=O)n(-c4ccc(C)c(C)c4)ccn23)cc1` is higher in Inhibition: -16.17% for the first, -7.55% for the second.

Going from `Cc1cc(C)cc(Nc2nc(C)cc3nn(CC(=O)Nc4cc(F)cc(F)c4)c(=O)n23)c1` to `CC(C)NC(=O)CCn1c(=O)c2ccccc2n2c(=O)n(CC#N)nc12`, the Inhibition falls from -10.24% to -13.64%.
